PAFAH2 FP inh = PAFAH2 enzyme inhibitors, primary screen, biochemical, fluorescence polarization, human | recombinant PAFAH2, FP-rhodamine activity probe | 340,000 compounds, 0.99% hits | Platelet-activating factor acetylhydrolase 2, cytoplasmic (Homo sapiens), Q99487 | inhibition, % at 3.39 µM;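 active = inhibition above the mean over all tested compounds plus 3 SD, cut at about 30% in these data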;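 also: inhibitors block probe labeling of enzyme so polarization drops; 0% = enzyme with DMSO and 100% = wells lacking PAFAH2 protein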
pPAFAH FP inh = pPAFAH enzyme inhibitors, primary screen, biochemical, fluorescence polarization, human. Platelet-activating factor acetylhydrolase (Homo sapiens), Q13093. recombinant pPAFAH, FP-rhodamine probe fluorescence polarization. inhibition, % at 3.39 µM. 330,000 compounds, 1.5% hits;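 active = inhibition above the mean inhibition across the screen plus 3 SD, cut at about 25% in these data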;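 also: inhibitors block binding of the rhodamine activity-based probe so polarization drops; 0% = enzyme with DMSO and 100% = wells lacking pPAFAH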
PAFAH1B3 inh = PAFAH1B3 enzyme inhibitors, primary screen, biochemical, fluorescence polarization, human; Platelet-activating factor acetylhydrolase IB subunit alpha1 (Homo sapiens), Q15102; recombinant PAFAH1B3, FP-rhodamine probe; inhibition, % at 3.39 µM; 340,000 compounds, 0.28% hits; AID 492972, 2010;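 active = inhibition above the screen-wide average of all tested compounds plus 3 SD, cut at about 25% in these data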;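 also: 0% = enzyme with DMSO only and 100% = wells lacking PAFAH1B3 protein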
PAFAH1B2 inh = PAFAH1B2 enzyme inhibitors, primary screen, biochemical, fluorescence polarization, human; 340,000 compounds, 1.2% hits; Platelet-activating factor acetylhydrolase IB subunit alpha2 (Homo sapiens), P68402; inhibition, % at 3.39 µM; recombinant PAFAH1B2, FP-rhodamine activity probe;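 active = inhibition above the mean of all tested compounds plus 3 SD, cut at about 24% in these data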;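 also: 0% = enzyme with DMSO and 100% = wells lacking PAFAH1B2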
Target sequence (P68402 whole entry, looked up): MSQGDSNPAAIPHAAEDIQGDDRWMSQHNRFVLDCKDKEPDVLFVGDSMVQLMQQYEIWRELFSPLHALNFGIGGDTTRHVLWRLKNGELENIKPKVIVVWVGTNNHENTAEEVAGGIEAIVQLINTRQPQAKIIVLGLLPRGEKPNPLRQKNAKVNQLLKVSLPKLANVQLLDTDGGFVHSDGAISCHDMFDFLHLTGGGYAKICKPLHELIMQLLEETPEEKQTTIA
LYPLA2 inh = LYPLA2 inhibitors, primary screen, counter-screen for PME1 inhibitor project, biochemical, fluorescence polarization, FP-Rh probe ABPP; 320,000 compounds, 0.38% hits; Acyl-protein thioesterase 2 (Homo sapiens), O95372; recombinant LYPLA2; inhibition, % at 5.9 µM; AID 2177, 2009;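 active = inhibition above the screen-wide mean plus 3 SD, limit set per campaign, cut at about 26% in these data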;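 also: 0% = LYPLA2 with DMSO and 100% = wells lacking LYPLA2 enzyme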
LYPLA1 inh = LYPLA1 inhibitors, primary screen, counter-screen for PME1 inhibitor project, biochemical, fluorescence polarization, FP-Rh probe ABPP; AID 2174, 2009; recombinant LYPLA1; Acyl-protein thioesterase 1 (Homo sapiens), O75608; 320,000 compounds, 0.16% hits; inhibition, % at 5.9 µM;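 active = inhibition above the mean of all tested compounds plus 3 SD, set per campaign, cut at about 14% in these data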;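 also: inhibitors block serine hydrolase probe labeling of LYPLA1 so polarization falls; 0% = enzyme with DMSO and 100% = wells lacking LYPLA1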
Target sequence (O75608 whole entry, looked up): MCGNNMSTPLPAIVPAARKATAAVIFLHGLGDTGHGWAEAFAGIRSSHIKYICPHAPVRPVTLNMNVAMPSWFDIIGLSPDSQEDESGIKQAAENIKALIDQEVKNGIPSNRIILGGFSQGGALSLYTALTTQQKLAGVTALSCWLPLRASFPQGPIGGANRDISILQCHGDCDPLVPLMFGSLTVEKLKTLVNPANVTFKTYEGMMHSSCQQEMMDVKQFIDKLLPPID
Starred values were filed as active, the others as inactive; / = not tested or not shown. Hits are enriched below; roughly 2.9% of the tested compounds scored in any of these assays.

SMILES | PAFAH2 FP inh | pPAFAH FP inh | PAFAH1B3 inh | PAFAH1B2 inh | LYPLA2 inh | LYPLA1 inh
Cc1ccc(S(=O)(=O)Nc2cccc(/C=C/C(=O)O)c2)cc1 | -9 | -1 | 3 | 15 | -2 | -3
O=C(N/C(=C\c1ccccc1)C(=O)N1CCCCCC1)c1ccccc1 | -1 | 0 | 4 | 3 | -4 | -1
O=Cc1cc(N=Nc2ccccc2Cl)ccc1O | 10 | 28* | 13 | 9 | 1 | 3
CC(C)(C)OC(=O)NCCCCC1=CC2=CC(=O)C(C)(OC(=O)c3cnc4ccccc4n3)C(=O)C2=CO1 (stereo unspecified) | / | 42* | / | / | 20 | 17*
CCOC(=O)c1c(C)[nH]c(C(=O)OCC(=O)Nc2cc(C)c(Cl)cc2OC)c1C | -4 | 2 | -12 | -2 | 6 | -3
COC(=O)N/N=C/c1ccc(-c2ccc(Cl)cc2Cl)o1 | 2 | 0 | 4 | -3 | -4 | 1
CN1OC(COC(=O)c2ccc(Cl)cc2Cl)CC1c1ccccc1 (stereo unspecified) | 7 | 26* | -3 | 3 | -1 | 1
COc1cccc(C(C(=O)NC2CCCCC2)N(Cc2ccco2)C(=O)c2ccccn2)c1 (stereo unspecified) | -9 | 3 | 6 | 1 | 9 | 6
O=C1C2CCCCN2C(=O)N1CCCN1CCN(c2ccc(F)cc2)CC1 (stereo unspecified) | 0 | 5 | 7 | 5 | 4 | 2
COc1ccc(N2CCN(Cc3nc4ccsc4c(=O)[nH]3)CC2)cc1 | -1 | 0 | 5 | 1 | 0 | -1
O=C(/C=C\c1ccco1)NC(=S)Nc1ccccc1O | -2 | 33* | 6 | 1 | -6 | -10
COC(=O)CCC(=O)OC1(C)C(=O)C=C2C=C(C3CC3)N(CCN3CCOCC3)C=C2C1=O (stereo unspecified) | -2 | 7 | 13 | -3 | 1 | 0
O=C(CSc1ccc2ccccc2c1)NCCc1ccc(O)c(O)c1 | 4 | 27* | 6 | 11 | 4 | 2
Cc1ccc(S(=O)(=O)N2CCOC2CNC(=O)C(=O)NCc2ccc(Cl)cc2)cc1 (stereo unspecified) | -6 | 10 | -3 | 29* | 6 | 2
O=C(CSc1ccc(Cl)cc1)NC1=NN(c2ccccc2)C(=O)C1 | 18 | 32* | 7 | 96* | -1 | -4
CN(C)c1ccc(P(=O)(OC2CCCCC2)C(Nc2ccccc2)c2cccnc2)cc1 (stereo unspecified) | / | -2 | / | / | 5 | 1
CCCn1c2c(c(O)c(C(=O)Nc3ncccc3O)c1=O)CCCC2 | -1 | 2 | 9 | 1 | 3 | -2
CC(Sc1ccc(Cl)cc1)C(=O)NCc1ccc2c(c1)OCO2 (stereo unspecified) | -15 | 1 | 6 | 24* | 4 | 1
N#Cc1ccc(NC(=O)COC(=O)CCNS(=O)(=O)c2ccccc2)cc1 | 1 | 29* | 2 | 5 | 4 | -1
COc1ccc(CNC(=O)C(=O)NCC2OCCCN2S(=O)(=O)c2cccs2)cc1 (stereo unspecified) | 5 | 9 | 0 | 27* | 3 | -3
Cc1ccc(NC(=O)O/N=C/c2ccc(Br)cc2)cc1 | -3 | 8 | 4 | 58* | 0 | 1
Fc1ccc(-[n+]2nc(Nc3ccccc3)sc2-c2c3ccccc3cc3ccccc23)cc1 | 5 | 26* | 12 | -4 | 7 | 1
Cn1c(CNC(=O)c2ccc(Cl)cc2)nnc1SCC(=O)Nc1sc2c(c1C#N)CCCC2 | -1 | 4 | 3 | 26* | 7 | 0

High-throughput results (PubChem)
